# Several values for one entry are separate records, joined by “and”; a condition that tells them apart may be missing. Equal values may be shown once. About 83,000 compounds went through this panel and 20% of them were active in at least one assay; those are over-represented in the sample as a whole.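 Values shown are percent growth following 48 h exposure of cells in 96-well plates to a single concentration of compound; below 10 was considered active.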 Activity calls are given as the source filed them.
# What was measured:
# Experiment in all cases: NCI-60 one-dose screen, 48 h (100 = growth as untreated, 0 = no growth, -100 = all killed)
# [1] = system: T-47D breast; conditions: 10 µM
# [2] = system: BT-549 breast
# [3] = system: MDA-MB-435 melanoma
# [4] = system: SW-620 colon
# [5] = system: MCF7 breast
# [6] = system: HCT-116 colon
# [7] = system: HCC-2998 colon
# [8] = system: KM12 colon; conditions: 10 µM
smiles,measurement,setting,value
Cc1cc(NS(=O)(=O)c2ccc(N=Nc3cc(N=Nc4ccc(S(=O)(=O)Nc5cc(C)nc(C)n5)cc4)c4c(NC(=O)C(Cl)Cl)cccc4c3OC(=O)C(Cl)Cl)cc2)nc(C)n1 (tested in a mixture with another compound),growth,[1],101% (inactive) and 87.1% (inactive)
same,growth,[2]; 10 µM,111% (inactive) and 99.7% (inactive)
same,growth,[3]; 10 µM,101% (inactive) and 111% (inactive)
same,growth,[4]; 10 µM,122% (inactive) and 104% (inactive)
same,growth,[5]; 10 µM,94.4% (inactive) and 78% (inactive)
same,growth,[6]; 10 µM,105% (inactive) and 95.2% (inactive)
same,growth,[7]; 10 µM,107% (inactive) and 111% (inactive)
CCCC1CCC(=C2C(=O)CCC2=O)O1 (centres undefined),growth,[1],87.8% (inactive) and 110% (inactive)
same,growth,[2]; 10 µM,86.3% (inactive) and 106% (inactive)
same,growth,[3]; 10 µM,94.8% (inactive) and 95.4% (inactive)
same,growth,[4]; 10 µM,105% (inactive)
same,growth,[5]; 10 µM,91.9% (inactive) and 118% (inactive)
same,growth,[6]; 10 µM,91.9% (inactive) and 107% (inactive)
same,growth,[7]; 10 µM,104% (inactive) and 99.1% (inactive)
CC[N+](CC)=c1ccc2nc3c(cc(N)c4ccccc43)oc-2c1,growth,[2]; 10 µM,-53.4% (active)
same,growth,[3]; 10 µM,-82.2% (active)
same,growth,[4]; 10 µM,-25.2% (active)
same,growth,[5]; 10 µM,-46.3% (active)
same,growth,[6]; 10 µM,-27.1% (active)
same,growth,[7]; 10 µM,-78% (active)
O=[N+]([O-])C1=C(c2ccccc2)SC=C(c2ccccc2)S1,growth,[1],51.9% (inactive)
same,growth,[2]; 10 µM,55.3% (inactive)
same,growth,[3]; 10 µM,75.3% (inactive)
same,growth,[4]; 10 µM,62.5% (inactive)
same,growth,[5]; 10 µM,51.6% (inactive)
same,growth,[6]; 10 µM,67% (inactive)
same,growth,[7]; 10 µM,108% (inactive)
CS(=O)(=O)OC1CC(n2ccc(=O)[nH]c2=O)OC1COC(c1ccccc1)(c1ccccc1)c1ccccc1 (centres undefined),growth,[1],96.7% (inactive)
same,growth,[2]; 10 µM,99.4% (inactive)
same,growth,[3]; 10 µM,125% (inactive)
same,growth,[4]; 10 µM,105% (inactive)
same,growth,[5]; 10 µM,97.3% (inactive)
same,growth,[6]; 10 µM,92.9% (inactive)
same,growth,[7]; 10 µM,106% (inactive)
same,growth,[8],93.5% (inactive)
O=C1C=C(O)c2ccccc2C1=O.[Ag],growth,[1],79.5% (inactive)
same,growth,[2]; 10 µM,115% (inactive)
same,growth,[3]; 10 µM,111% (inactive)
same,growth,[4]; 10 µM,106% (inactive)
same,growth,[5]; 10 µM,95.7% (inactive)
same,growth,[6]; 10 µM,111% (inactive)
same,growth,[7]; 10 µM,88.8% (inactive)
O=C(C(=Cc1ccccc1)C(=O)c1ccccc1)c1ccccc1,growth,[1],65.5% (inactive) and 74.7% (inactive)
same,growth,[2]; 10 µM,66% (inactive) and 103% (inactive)
same,growth,[3]; 10 µM,63.5% (inactive) and 104% (inactive)
same,growth,[4]; 10 µM,44.3% (inactive) and 84.4% (inactive)
same,growth,[5]; 10 µM,25.1% (inactive) and 89.3% (inactive)
same,growth,[6]; 10 µM,18.3% (inactive) and 62.2% (inactive)
same,growth,[7]; 10 µM,92.4% (inactive) and 129% (inactive)
same,growth,[8],47.8% (inactive) and 88.9% (inactive)
CO[C@H](C(=O)[C@@H](O)[C@@H](C)O)[C@@H]1Cc2cc3cc(OC4CC(OC5CC(O)C(O)C(C)O5)C(O)C(C)O4)c(C)c(O)c3c(O)c2C(=O)[C@H]1OC1CC(OC2CC(OC3CC(C)(O)C(O)C(C)O3)C(O)C(C)O2)C(O)C(C)O1 (some centres undefined),growth,[2]; 10 µM,-19.9% (active)
same,growth,[3]; 10 µM,-62.9% (active)
same,growth,[4]; 10 µM,-25.1% (active)
same,growth,[5]; 10 µM,-3.56% (active)
same,growth,[6]; 10 µM,5.29% (active)
Nc1ccc2cc3ccc(N)cc3nc2c1,growth,[1],102% (inactive) and 2.81% (active)
same,growth,[2]; 10 µM,95.9% (inactive) and 69.1% (inactive)
same,growth,[3]; 10 µM,103% (inactive) and 23.4% (inactive)
same,growth,[4]; 10 µM,103% (inactive) and 10.5% (inactive)
same,growth,[5]; 10 µM,111% (inactive) and -21.7% (active)
same,growth,[6]; 10 µM,109% (inactive) and 3.02% (active)
same,growth,[7]; 10 µM,110% (inactive) and 16.7% (inactive)
CCCCCCCCCCSC(=N)N,growth,[1],-5.33% (active)
same,growth,[2]; 10 µM,85.9% (inactive)
same,growth,[3]; 10 µM,30% (inactive)
same,growth,[4]; 10 µM,-5.44% (active)
same,growth,[5]; 10 µM,8.06% (active)
same,growth,[6]; 10 µM,23.4% (inactive)
same,growth,[7]; 10 µM,-27.2% (active)
COc1c(O)cc2oc3cc(O)c(CC=C(C)C)c(O)c3c(=O)c2c1CC=C(C)C,growth,[2]; 10 µM,105% (inactive)
same,growth,[3]; 10 µM,70.1% (inactive)
same,growth,[4]; 10 µM,60.9% (inactive)
same,growth,[5]; 10 µM,16.8% (inactive)
same,growth,[6]; 10 µM,23.7% (inactive)
same,growth,[7]; 10 µM,42.1% (inactive)
OC(CN1CCCC2CCCCC21)c1cc2ccccc2c2ccccc12 (centres undefined),growth,[2]; 10 µM,46% (inactive)
same,growth,[3]; 10 µM,32% (inactive)
same,growth,[4]; 10 µM,27.1% (inactive)
same,growth,[5]; 10 µM,7.24% (active)
same,growth,[6]; 10 µM,1.99% (active)
same,growth,[7]; 10 µM,13.5% (inactive)
N=S(c1ccccc1[N+](=O)[O-])c1ccccc1[N+](=O)[O-],growth,[1],-2.34% (active)
same,growth,[2]; 10 µM,84.7% (inactive)
same,growth,[3]; 10 µM,62.1% (inactive)
same,growth,[4]; 10 µM,17.9% (inactive)
same,growth,[5]; 10 µM,-53.7% (active)
same,growth,[6]; 10 µM,5.85% (active)
same,growth,[7]; 10 µM,90.4% (inactive)
COc1cccc2c1C(=O)c1c(O)c3c(c(O)c1C2=O)C[C@@](O)(C(C)=O)C[C@@H]3OC1CC(N)C(O)C(C)O1 (some centres undefined),growth,[1],-16.3% (active)
same,growth,[2]; 10 µM,-70.9% (active)
same,growth,[3]; 10 µM,-87.2% (active)
same,growth,[4]; 10 µM,-3.91% (active)
same,growth,[5]; 10 µM,-9.83% (active)
same,growth,[5]; 50 µM,-90.1% (active) and -89.5% (active)
same,growth,[6]; 10 µM,-37.5% (active)
same,growth,[7]; 10 µM,-86% (active)
CCCCCC(C)c1ccc(O)c(C)c1 (centres undefined),growth,[1],101% (inactive)
same,growth,[2]; 10 µM,99.7% (inactive)
same,growth,[3]; 10 µM,105% (inactive)
same,growth,[4]; 10 µM,105% (inactive)
same,growth,[5]; 10 µM,92% (inactive)
same,growth,[6]; 10 µM,95.8% (inactive)
same,growth,[7]; 10 µM,103% (inactive)
O=C1NC(=O)c2cc([N+](=O)[O-])ccc21,growth,[1],103% (inactive)
same,growth,[2]; 10 µM,123% (inactive)
same,growth,[3]; 10 µM,105% (inactive)
same,growth,[4]; 10 µM,103% (inactive)
same,growth,[5]; 10 µM,107% (inactive)
same,growth,[6]; 10 µM,116% (inactive)
same,growth,[7]; 10 µM,102% (inactive)
Clc1ccc(/C=C/c2ccccn2)c(Cl)c1,growth,[2]; 10 µM,88.4% (inactive)
same,growth,[3]; 10 µM,104% (inactive)
same,growth,[4]; 10 µM,86% (inactive)
same,growth,[5]; 10 µM,7.59% (active)
same,growth,[6]; 10 µM,77.7% (inactive)
same,growth,[7]; 10 µM,77.9% (inactive)
NNc1c2ccccc2nc2ccccc12,growth,[1],74.6% (inactive)
same,growth,[2]; 10 µM,43.8% (inactive)
same,growth,[3]; 10 µM,49.4% (inactive)
same,growth,[4]; 10 µM,43.9% (inactive)
same,growth,[6]; 10 µM,40.1% (inactive)
same,growth,[7]; 10 µM,57.1% (inactive)
O=c1ccn(C2CC(O)C(COC(c3ccccc3)(c3ccccc3)c3ccccc3)O2)c(=O)[nH]1 (centres undefined),growth,[2]; 10 µM,84.2% (inactive)
same,growth,[2]; 100 µM,13.9% (inactive)
same,growth,[3]; 10 µM,76.1% (inactive)
same,growth,[3]; 100 µM,45% (inactive)
same,growth,[4]; 10 µM,99.4% (inactive)
same,growth,[4]; 100 µM,62.2% (inactive)
same,growth,[5]; 10 µM,79.2% (inactive)
same,growth,[5]; 100 µM,16.5% (inactive)
same,growth,[6]; 10 µM,82.2% (inactive)
same,growth,[6]; 100 µM,33.9% (inactive)
same,growth,[7]; 10 µM,122% (inactive)
same,growth,[7]; 100 µM,64.2% (inactive)
CCCCCCCCCCCCCCCCCCOCC(COP(=O)([O-])OCC[N+](C)(C)C)OC (centres undefined),growth,[1],88% (inactive)
same,growth,[2]; 10 µM,97.1% (inactive)
same,growth,[3]; 10 µM,103% (inactive)
same,growth,[4]; 10 µM,70.1% (inactive)
same,growth,[5]; 10 µM,81.4% (inactive)
same,growth,[6]; 10 µM,65.1% (inactive)
same,growth,[8],29.7% (inactive)
COC(=O)C1=COC(C)C2C[n+]3ccc4c([nH]c5ccccc54)c3CC12 (centres undefined),growth,[2]; 10 µM,107% (inactive) and 102% (inactive)
same,growth,[3]; 10 µM,106% (inactive) and 109% (inactive)
same,growth,[4]; 10 µM,100% (inactive) and 84% (inactive)
same,growth,[5]; 10 µM,96% (inactive) and 79.2% (inactive)
same,growth,[5]; 100 µM,28.2% (inactive) and 1% (active)
same,growth,[6]; 10 µM,98.4% (inactive) and 99.5% (inactive)
same,growth,[7]; 10 µM,111% (inactive) and 94.1% (inactive)
same,growth,[8],102% (inactive) and 97.8% (inactive)
CCC(C)(C)c1cc(O)c(C(C)(C)CC)cc1O,growth,[1],60.3% (inactive)
same,growth,[2]; 10 µM,10.7% (inactive)
same,growth,[3]; 10 µM,27.7% (inactive)
same,growth,[4]; 10 µM,31.8% (inactive)
same,growth,[5]; 10 µM,18.4% (inactive)
same,growth,[6]; 10 µM,16.6% (inactive)
Nc1c2ccccc2nc2ccccc12,growth,[1],13.3% (inactive) and 30.4% (inactive) and 32.3% (inactive)
same,growth,[2]; 10 µM,33.8% (inactive) and 69.9% (inactive) and 83.1% (inactive)
same,growth,[3]; 10 µM,6.39% (active) and 30% (inactive) and 48.5% (inactive)
same,growth,[4]; 10 µM,2.21% (active) and 14.3% (inactive) and 26.8% (inactive)
same,growth,[5]; 10 µM,2.34% (active) and 7.36% (active) and 9.98% (active)
same,growth,[6]; 10 µM,7.6% (active) and 17.9% (inactive) and 18.2% (inactive)
same,growth,[7]; 10 µM,37.9% (inactive) and 24.7% (inactive) and 40.8% (inactive)
same,growth,[8],19.1% (inactive) and 46.2% (inactive)
COc1cccc2c1C(=O)c1c(O)c3c(c(O)c1C2=O)C[C@@](O)(C(=O)CO)C[C@@H]3OC1CC(N)C(O)C(C)O1 (some centres undefined),growth,[2]; 0.0025 µM,81.9% (inactive)
same,growth,[2]; 1 µM,5.17% (active)
same,growth,[2]; 2.5 µM,65.6% (inactive)
same,growth,[2]; 10 µM,-59.2% (active)
same,growth,[3]; 0.0025 µM,99% (inactive)
same,growth,[3]; 1 µM,50.1% (inactive)
same,growth,[3]; 2.5 µM,72.5% (inactive)
same,growth,[3]; 10 µM,-83.9% (active)
same,growth,[4]; 0.0025 µM,91.7% (inactive)
same,growth,[4]; 1 µM,-1.05% (active)
same,growth,[4]; 10 µM,1.93% (active)
same,growth,[5]; 0.0025 µM,71.4% (inactive)
same,growth,[5]; 1 µM,18.7% (inactive)
same,growth,[5]; 2.5 µM,7.74% (active)
same,growth,[5]; 10 µM,3.37% (active)
same,growth,[6]; 0.0025 µM,76.1% (inactive)
same,growth,[6]; 1 µM,8.95% (active)
same,growth,[6]; 2.5 µM,28.1% (inactive)
same,growth,[6]; 10 µM,2.8% (active)
same,growth,[7]; 0.0025 µM,84.7% (inactive)
same,growth,[7]; 1 µM,59.8% (inactive)
same,growth,[7]; 2.5 µM,-13.3% (active)
same,growth,[7]; 10 µM,-54.4% (active)
CC1=CC(C)=Nc2ccc(Cl)cc2N1,growth,[1],102% (inactive)
same,growth,[2]; 10 µM,108% (inactive)
same,growth,[3]; 10 µM,107% (inactive)
same,growth,[4]; 10 µM,98.8% (inactive)
same,growth,[5]; 10 µM,101% (inactive)
same,growth,[6]; 10 µM,100% (inactive)
same,growth,[7]; 10 µM,103% (inactive)
same,growth,[8],100% (inactive)

# Reference: PubChem BioAssay (NCI)
